Data on 15 compounds can be found in PubChem BioAssay (NCI).

Holding throughout (test): NCI-60 one-dose screen, 48 h (100 = growth as untreated, 0 = no growth, -100 = all killed)
Settings in all cases: 10 µM unless noted

For assay [1], the system named is OVCAR-8 ovarian.
For assay [2], the system named is OVCAR-5 ovarian.
Assay [3] deals with OVCAR-4 ovarian.
The test system of assay [4] is SK-OV-3 ovarian.
Assay [5] concerns IGROV1 ovarian.
Assay [6] has as its system OVCAR-3 ovarian.
Assay [7] concerns HS 578T breast.
Assay [8] relates to NCI/ADR-RES ovarian.
For assay [9], the system named is T-47D breast.
The test system of assay [10] is BT-549 breast.
In assay [11] the test system is MDA-MB-435 melanoma.
The test system of assay [12] is SW-620 colon.
Assay [13] deals with MCF7 breast.
In assay [14] the test system is HCT-116 colon.
Assay [15] relates to HCC-2998 colon.
Assay [16] concerns KM12 colon.
Assay [17] deals with RPMI-8226 leukemia.

About 83,000 compounds went through this panel and 20% of them were active in at least one assay; those are over-represented in the sample as a whole.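 Values shown are percent growth following 48 h exposure of cells in 96-well plates to a single concentration of compound; below 10 was considered active.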 Values without a mark were called inactive. The source made the active and inactive calls.

In the case of `O=C(Nc1c2ccccc2nc2ccccc12)c1ccccc1CN1C(=O)c2ccccc2C1=O`, the growth in assay [1] is 31.3%; in assay [2] it was 40.1%; in [3], 44.8%; in [4], 35.6%; in assay [5] it was 21.4%; in assay [6] it was 34.1%. The growth was 21% in assay [7]; 29.3% in [8]; 33.4% in assay [9]; 76.2% in [10]; 30.3% in assay [11]; 15.5% in [12]. For the same compound, the growth in [13] is 10.3%; in [14], 16.1%; in [15], 41.4%; in assay [16] it was 26%.
With `NCCOc1ncccc1/C=C1\C2C=CC=CC2C2C=CC(F)=CC12` (stereo not drawn), the growth was 25.7% in assay [1]; 31.3% in [2]; 68.3% in assay [3]; 20.1% in [4]; 29.9% in [5]; 35% in assay [6]. For the same compound, the growth in assay [7] is 61.5%; in assay [8], 27.8%; in assay [9] it was 33.1%; in assay [10], 84.7%; in assay [11], 63.4%; in assay [12] it was 13.3%. In addition, the growth in assay [13] is 11.8%; in assay [14], 22.2%; in assay [15], 4.37% (active); in assay [16] it was 29%.
In the case of `CC1=C([Se]CC(OC(=O)[C@@H](CSSC(C)(C)C)NC(=O)OC(C)(C)C)C(=O)NC(C)(C)C)C(=O)c2ccccc2C1=O` (stereo partly drawn), the growth was -73.7% (active) in [1]; -75.8% (active) in assay [2]; -92.9% (active) in assay [3]; -100% (active) in assay [4]; -99.2% (active) in assay [6]; -11.2% (active) in assay [7]. Moreover, the growth in assay [8] was -78.9% (active); in assay [9], -50.3% (active); in assay [10], -97.8% (active); in assay [11] it was -91.2% (active); in assay [12] it was -83.3% (active); in assay [13], -25.9% (active). The growth in assay [14] was -73.8% (active); in assay [15] it was -93.5% (active); in assay [16], -97.7% (active).
Consider `CN1CCN(Cc2ccc(NC(=O)c3ccc(C(C)(C)C)c(C#Cc4cnc5cccnn45)c3)cc2C(F)(F)F)CC1`, for which the growth in assay [1] is -30.4% (active); in assay [2] it was -25.4% (active); in [3], 15%; in assay [4], -56.6% (active); in assay [6], -68.5% (active); in [7], -24.8% (active). The growth in assay [8] is -43.5% (active); in [9], 26.6%; in assay [10] it was 88.5%; in assay [11], -88.5% (active); in [12], -61.9% (active); in assay [13] it was -74.3% (active). Also, the values for the growth in assay [14], in assay [15] and in [16] were -70.8% (active), -81.6% (active) and -80.8% (active), respectively.
For the compound `COc1cccc(-c2nc(-c3ccc(NC(=O)C(C)C)cc3)[nH]c2-c2ccnc(Br)c2)c1`, the growth was 38.1% in [1]; 70.2% in assay [2]; 33.3% in [3]; 46.4% in assay [4]; 52.1% in [5]; 37.3% in assay [6]. Also, the growth in assay [7] was -13.2% (active); in [8], 46.7%; in assay [9], 0.829% (active); in assay [10], 56.9%; in [12], 42.2%; in assay [13], 12.3%. Also, the growth in [14] is 34%; in assay [15] it was 45.7%; in assay [16] it was 36.4%.
Regarding `O=c1c2cc(F)ccc2sc2c(NCCN3CCOCC3)nc3ccccc3c12`, the growth in [1] was 81.4%; in [2], 89.5%; in assay [3], 67.5%; in [4], 85%; in assay [5], 74.6%; in [6], 76.8%. Further, the growth in assay [7] is 63.3%; in assay [8] it was 72.5%; in assay [9] it was 84.9%; in assay [10] it was 82.3%; in [11] it was 61.2%; in [12], 42.4%. The growth in assay [13] is 76.9%; in assay [14] it was 46.9%; in [15], 59%; in assay [16], 26%.
`O=c1c2cc(F)ccc2sc2c(NCCCNCCO)nc3ccccc3c12`: the growth in assay [1] was 26%; in [2], 63.4%; in assay [3], 33.3%; in [4], 79.7%; in assay [5], 22.4%; in assay [6], -14.6% (active). For the same compound, the growth in assay [7] was 34.5%; in assay [9], 22.9%; in assay [10], 66.2%; in [11] it was -82.5% (active); in assay [12], -78.3% (active); in assay [13], -51.2% (active). Also, the growth in assay [14] is -94.1% (active); in assay [15], -90.8% (active); in [16], -77% (active).
Take `CS(=O)(=O)N(c1cc(-c2ccc3ncnc(Nc4ccc(F)c(Cl)c4)c3c2)cnc1Cl)S(C)(=O)=O`: the growth in assay [1] is 66.1%; in assay [2], 30.6%; in [3], 65.7%; in assay [4], 14.6%; in assay [6] it was 36.1%; in assay [7] it was -1.88% (active). The growth was 69% in assay [8]; -11% (active) in [9]; 22% in assay [10]; 43.8% in assay [11]; 46.3% in assay [12]; 12% in assay [13]. In addition, the growth is 45.1% in assay [14], 45.1% in assay [15] and 67.1% in [16].
On to `CC1CN(C2CCCCC2)C(=S)N(c2ccccc2)C1=O` (stereo not drawn), for which the growth was 118% in assay [1]; 104% in assay [2]; 97.2% in assay [3]; 116% in assay [4]; 105% in [5]; 112% in assay [6]. Also, the growth in assay [7] is 109%; in [8] it was 102%; in assay [9], 103%; in assay [10], 108%; in assay [11], 105%; in assay [12], 103%. Moreover, the growth in assay [13] is 96.1%; in assay [14], 101%; in [15], 100%; in assay [16], 97.3%.
Take `COC1=C(C)C(=O)c2c(c(CCCl)c3n2CCC3O)C1=O` (stereo not drawn): the growth in assay [1] is 12.1%; in assay [2], 10.4%; in [3], 79.1%; in assay [4], -9.52% (active); in [6], 0.645% (active); in assay [7], -6.16% (active). In addition, the growth in [8] is 6.59% (active); in [9], 81.2%; in assay [10], -30.4% (active); in [11], -72.7% (active); in assay [12] it was 8.6% (active); in assay [13], -14.2% (active). Further, the growth in assay [14] was 9.41% (active); in assay [15] it was -39.1% (active); in [16] it was 0.859% (active).
As for `O=C(Nc1ccc(Cl)cc1F)c1ccccc1O`, the growth was 44.8% in [1]; 71.1% in assay [2]; 54.6% in assay [3]; 42.3% in assay [4]; 20.5% in assay [5]; 30.9% in [6]. The growth in [7] was 41.6%; in assay [8] it was 34.5%; in [9], 29.9%; in [10], 24.9%; in [11], 41.3%; in [12], 60.4%. The growth in assay [13] is 47.6%; in assay [14], 34.6%; in [15] it was 77.1%; in [16], 54.4%.
As for `C=C1C(=O)O[C@H]2[C@H]1CC/C(COC(=O)CCC(=O)NCCOCCOCC(=O)Nc1ccc(OC)c(C(N)=O)c1O)=C\CC[C@@]1(C)O[C@@H]21`, the growth in [17] is 87%; in [2] it was 109%; in assay [3], 110%; in assay [4] it was 96.7%; in assay [5], 59.2%; in assay [6] it was 85%. The growth in [7] is 109%; in [8] it was 103%; in assay [9], 87.1%; in assay [10], 85.9%; in assay [11], 97.8%; in assay [12], 64.2%. The growth in [13] was 74.6%; in [14], 69.5%; in [15], 112%; in assay [16], 102%.
As for `COc1c(N2CC3CCCN(C(C)=O)C3C2)c(F)cc2c(=O)c(C(=O)N[C@H]3C(O)[C@@H](O)C(CO)O[C@H]3O)cn(C3CC3)c12` (stereo partly drawn), the growth in assay [1] was 107%; in [2], 104%; in [3], 110%; in assay [4], 115%; in assay [5], 114%; in [6] it was 109%. Further, the growth in [7] was 105%; in [8], 110%; in [9] it was 99.9%; in assay [10], 115%; in assay [11], 105%; in assay [12] it was 105%. Also, the growth in assay [13] was 101%; in assay [14], 108%; in assay [15], 115%; in [16] it was 102%.
As for `O=C(Nc1ccc(-c2nc(-c3cccc(OCCN4CCOCC4)c3)c(-c3ccnc(Br)c3)[nH]2)cc1)c1ccccc1`, the growth in assay [1] was 41.5%; in assay [2], 35.4%; in [3] it was 55.2%; in [4], -25.6% (active); in [5], 43.4%; in assay [6], 44.2%. The growth in assay [7] was -41% (active); in assay [8], 53.4%; in [9], 27.6%; in [10], 45%; in assay [12] it was 2.49% (active); in assay [13], -46% (active). The growth in assay [14] was 10% (active); in [15], 11.3%; in assay [16], 0.737% (active).
Consider `COc1ccc2sc3c(NCCO)nc4ccccc4c3c(=O)c2c1`, for which the growth in assay [1] was 92.1%; in [2] it was 102%; in assay [3], 114%; in assay [4], 110%; in assay [5], 113%; in assay [6] it was 122%. In addition, the growth in assay [7] was 95.4%; in [8], 99.6%; in assay [9], 88.5%; in [10], 100%; in assay [11] it was 106%; in assay [12], 101%. Further, the growth in assay [13] was 47%; in assay [14], 92.7%; in assay [15], 115%; in [16] it was 89%.
